Data as given in PubChem BioAssay AID602382 (Sanford-Burnham Center for Chemical Genomics, 2012).
This is one part of the list. A number with no mark means an inactive call. No rule for the calls is given here.

Experiment: spectral interference with molecular beacon fluorescence, dose response, artefact control for DNMT1 inhibitor project, biochemical, fluorescent molecular beacon (AID 602382)
Details: spectral interference counter-screen

In the case of `Cc1c(C(=O)O)cccc1-n1c(C)cc(/C=C2\C(=O)NC(=O)N(c3ccc4c(c3)OCO4)C2=O)c1C`, the IC50 is reported as over 99 µM.
